Hit rate of the full screen: of about 360,000 compounds, about 2,600 (0.72%) were called active.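 How the source made its calls: active means inhibition above its plate's cutoff, the mean inhibition of sample wells plus 3 SD (cut at about 27% in these data); inactive means the rest.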 The sample as a whole holds a higher share of actives than the screen did.
target: Muscarinic acetylcholine receptor M4 (Homo sapiens) (UniProt P08173); test: human M4 muscarinic receptor antagonists, primary screen, CHO cells, Fluo-8 calcium fluorescence (AID 624125); conditions: CHO-hM4 cells, ACh EC80, Fluo-8 calcium fluorescence; at 3 µM; stronger effect = higher value;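 further: 0% = acetylcholine EC80 with DMSO and 100% = DMSO without agonist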
Sequence (P08173 whole entry, looked up): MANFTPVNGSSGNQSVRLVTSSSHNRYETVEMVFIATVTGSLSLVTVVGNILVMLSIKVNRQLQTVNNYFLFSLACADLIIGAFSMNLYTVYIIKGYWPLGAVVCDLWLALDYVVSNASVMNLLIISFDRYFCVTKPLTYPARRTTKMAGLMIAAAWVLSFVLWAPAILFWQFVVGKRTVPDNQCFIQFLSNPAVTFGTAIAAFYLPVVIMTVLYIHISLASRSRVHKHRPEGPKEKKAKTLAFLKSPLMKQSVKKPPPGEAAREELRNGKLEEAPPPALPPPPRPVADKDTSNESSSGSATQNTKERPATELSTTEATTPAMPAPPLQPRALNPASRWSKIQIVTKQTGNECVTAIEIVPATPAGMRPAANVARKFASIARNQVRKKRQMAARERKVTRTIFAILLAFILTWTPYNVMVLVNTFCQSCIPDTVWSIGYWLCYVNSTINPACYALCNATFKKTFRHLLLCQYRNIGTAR

Row | Compound | inhibition
1 | CN(CCc1ccccn1)C(=O)c1ccc(OC2CCN(Cc3ccccn3)CC2)cc1 | 10.3% (inactive)
2 | CC1(C)CC(N2CCN(C(c3ccccc3)c3ccccc3)CC2)=CC(=[N+]2CCCCC2)C1 | 56.8% (active)
3 | O=C(COc1ccc(F)cc1Br)NCC1COc2ccccc2O1 (stereo not given) | 3.31% (inactive)
4 | CCC(=O)c1ccc(OCC(=O)N(CC)CC2COc3ccccc3O2)cc1 (stereo not given) | -18.3% (inactive)
5 | Nc1c(C(=O)Nc2ccc3c(c2)OCCO3)nnn1Cc1ccccc1 | 1.65% (inactive)
6 | CCN(CCCCOC(=O)c1ccc(OC)c(OC)c1)C(C)Cc1ccc(OC)cc1 (stereo not given) | 61.6% (active)
7 | COc1ccc(CN2CCN(Cc3cn(C)nc3-c3ccccc3)CC2CCO)c(C)c1C (stereo not given) | -2.82% (inactive)
8 | COc1ccc(C(=O)NC2CCCc3c2cnn3-c2cccc(C)c2C)c(OC)n1 (stereo not given) | 30.6% (active)
9 | Cc1sc2nc(CSCC(=O)Nc3c(Cl)cccc3Cl)[nH]c(=O)c2c1C | -1.67% (inactive)
10 | COc1ccc(NC(=O)CCn2ccnc2)c(OC)c1 | 4.14% (inactive)
11 | O=C(NC(Cc1ccc(O)cc1)C(=O)O)/C(=C/c1ccccc1)NC(=O)c1ccccc1 (stereo not given) | 0.71% (inactive)
12 | CCc1ccc(/C=N/NC(=O)c2nnn(-c3nonc3N)c2CN2CCc3ccccc32)cc1 | 6.06% (inactive)
13 | Cc1cc(C)c(S(=O)(=O)c2cc(F)ccc2C)c(=O)[nH]1 | 1.71% (inactive)
14 | COc1ccc(-c2nc(N)sc2C2(O)C(=O)Nc3c(Br)cc(F)cc32)cc1OC (stereo not given) | -0.95% (inactive)
15 | COCCn1c(C)cc(C(=O)CN2c3cccc4cccc(c34)S2(=O)=O)c1C | -7.15% (inactive)
16 | Cc1ccc(S(=O)(=O)NC[C@H]2O[C@@H](n3cnc4c(N)ncnc43)[C@H](O)[C@@H]2O)s1 | -5.46% (inactive)
17 | Cc1ccc(NC(=O)C(C)OC(=O)Cc2c[nH]c3ccccc23)cc1S(=O)(=O)N1CCOCC1 (stereo not given) | -17.2% (inactive)
18 | CCN(CC(=O)Nc1ccccc1OC)C(=O)CC1CC2CCC1C2 (stereo not given) | 0.94% (inactive)
19 | CC(C)CCNC(=O)c1[nH]c(C(F)(F)F)nc1-c1ccccc1 | 2.39% (inactive)
20 | CCOC(=O)c1cnc(Nc2nc3ccccc3o2)nc1CSC(=S)N1CCCCC1 | -1.75% (inactive)

Row | Compound | inhibition
21 | COC(=O)[C@@]12CCCN1[C@H](c1ccc(-c3ccc(F)cc3)c(OC)c1)[C@H]1C(=O)N(C)C(=O)[C@H]12 | 0.47% (inactive)
22 | CC(=O)c1c(C)[nH]c(C(=O)OCC(=O)Nc2c(C)cccc2C)c1C | 4.68% (inactive)
23 | C=CCn1c(N)cc(=O)nc1SCC(=O)Nc1cccc2ccccc12 | 0.21% (inactive)
24 | N/C(=N\OC(=O)CCCC(=O)O)c1ncc(C(F)(F)F)cc1Cl | 3.64% (inactive)
25 | CCNS(=O)(=O)c1ccc(NC(=O)c2cncc(Br)c2)cc1 | -2.17% (inactive)
26 | COc1ccc2[nH]c3c(C)c4cc[n+](C)cc4c(C)c3c2c1 | 1.89% (inactive)
27 | CCc1ccccc1NC(=O)NCCN1CCCCC1 | 4.05% (inactive)
28 | CCc1cc2c(NC3CCCC3)ncnc2s1 | 11.2% (inactive)
29 | CSc1ccccc1NC(=O)c1ccc2c(c1)CCN2S(C)(=O)=O | -5.17% (inactive)
30 | CN(C)c1ccc(/C=C2\NC(=S)N(Cc3ccccc3)C2=O)cc1 | 44.5% (active)
31 | CC(C)c1cc(C(=O)N/N=C/c2ccoc2)c(O)c(C(C)C)c1 | 5.01% (inactive)
32 | CCOc1ccc(NS(=O)(=O)c2ccc(C(=O)NCC(c3ccccc3OC)N3CCCC3)cc2)cc1 (stereo not given) | 40.8% (active)
33 | O=C1c2ccccc2C(=O)N1CCC(O)C[N+](=O)[O-] (stereo not given) | -2.27% (inactive)
34 | COC(=O)C1=C(N)Oc2cc(C)[nH]c(=O)c2C1c1ccc(Cl)cc1 (stereo not given) | 0.29% (inactive)
35 | CCOc1ccc(S(=O)(=O)N(CC(=O)NCC(F)(F)F)Cc2ccco2)cc1 | -2.55% (inactive)
36 | FC(F)(F)c1cccc(-c2cc3ccccc3nc2N2CCCC2)c1 | 2.79% (inactive)
37 | Fc1cccc(Cc2c(-c3ccc(Cl)cc3)nc3ccc(Cl)cn23)c1 | -24.1% (inactive)
38 | CCC1C=C(c2ccccc2)C=CN=C1N(CC)CC (stereo not given) | 35% (active)
39 | CCc1nc2c(OCc3ccccc3)cccn2c1N(C)C(=O)c1ccco1 | 8.33% (inactive)
40 | COc1ccc(S(=O)(=O)N(C)C[C@H]2Oc3ccc(NS(=O)(=O)c4cccs4)cc3CC(=O)N([C@H](C)CO)C[C@H]2C)cc1 | 5.37% (inactive)

Row | Compound | inhibition
41 | CCC(C)[C@H](NC(=O)N1CCn2c1nc1ccccc12)C(=O)NCc1ccc(OC)cc1 (stereo not given in full) | -15.9% (inactive)
42 | NS(=O)(=O)c1ccc(NC(=O)COC(=O)C2(c3ccc(F)cc3)CCCC2)cc1 | 1.71% (inactive)
43 | COc1cc2c3c(c1)/C(=C1/SC(=S)NC1=O)C(=O)N3C(C)(C)C=C2C | 9.66% (inactive)
44 | O=c1[nH]c(=O)n(Cc2ccco2)c2c1C(C(F)(F)F)(C(F)(F)F)N=C(c1ccco1)N2 | 4% (inactive)
45 | O=C(Nc1ccc2c(c1)OCCO2)C(C1CC1)N1CCC(Cc2ccccc2)CC1 (stereo not given) | 28.2% (active)
46 | COc1ccc(C(c2nnnn2Cc2cccs2)N2CCN(c3ccccc3)CC2)cc1OC (stereo not given) | -1.13% (inactive)
47 | COc1ccc(N2CCN(C(=O)c3cn(C)c4ccc(S(=O)(=O)N5CCOCC5)cc4c3=O)CC2)cc1 | -12.4% (inactive)
48 | Cn1c(-c2ccc(C(=O)c3ccccc3)s2)nc2ccccc21 | 1.58% (inactive)
49 | CCc1cc(C(=O)OC)c(NC(=O)CC2Sc3ccc(C(F)(F)F)cc3NC2=O)s1 (stereo not given) | 0.19% (inactive)
50 | Cc1cccc2c1-c1sc(C(=O)NCCCN3CCc4ccccc4C3)cc1CO2 | 45.9% (active)
51 | Cc1ccc(C)c(N2CCN(C(=O)CCCCCn3c(=S)[nH]c4ccc(N5CCOCC5)cc4c3=O)CC2)c1 | 33.6% (active)
52 | CC(C)(C)N(CC#CCC(O)(c1ccccc1)C1CCCC1)CCO (stereo not given) | 31.3% (active)
53 | CC(C)CCN1C(=O)c2ccc(C(=O)Nc3cccc(S(N)(=O)=O)c3)cc2C1=O | 4.89% (inactive)
54 | CCN(CC)c1ccc(NC(=O)c2ccc(Cl)nc2)cc1 | 1.79% (inactive)
55 | CC(C)Cc1cc(C(=O)Nc2cc(Br)ccc2O)no1 | -14.2% (inactive)
56 | CN(CCc1ccccn1)C(=O)CCC1CCCN(Cc2ccccc2OC(F)F)C1 (stereo not given) | 31.4% (active)
57 | CC(=O)N1CCc2c(sc(NC(=O)CCS(=O)(=O)c3ccc(C)cc3)c2C(N)=O)C1 | -0.18% (inactive)
58 | CCCCNC(=O)CSc1nc2ccc(NC(=O)CSc3nnc(N)s3)cc2s1 | 4.39% (inactive)
59 | CSCCC(NS(=O)(=O)c1ccccc1F)C(=O)N1CC=C(c2ccccc2)CC1 (stereo not given) | 3.15% (inactive)
60 | CCOc1ccc(CN2CCN(Cc3ccc(C)o3)CC2CCO)cc1 (stereo not given) | 1.46% (inactive)
